The values that follow come from the supplement of paper PMC10681739.
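Further: Full-length recombinant human ETS1 or RUNX1 bound to double-stranded 36-bp genomic probes on microarrays, detected by protein-specific primary antibody and Alexa488 secondary, spot fluorescence as median of four replicate spots.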

RUNX1, sequence (Q01196 whole entry): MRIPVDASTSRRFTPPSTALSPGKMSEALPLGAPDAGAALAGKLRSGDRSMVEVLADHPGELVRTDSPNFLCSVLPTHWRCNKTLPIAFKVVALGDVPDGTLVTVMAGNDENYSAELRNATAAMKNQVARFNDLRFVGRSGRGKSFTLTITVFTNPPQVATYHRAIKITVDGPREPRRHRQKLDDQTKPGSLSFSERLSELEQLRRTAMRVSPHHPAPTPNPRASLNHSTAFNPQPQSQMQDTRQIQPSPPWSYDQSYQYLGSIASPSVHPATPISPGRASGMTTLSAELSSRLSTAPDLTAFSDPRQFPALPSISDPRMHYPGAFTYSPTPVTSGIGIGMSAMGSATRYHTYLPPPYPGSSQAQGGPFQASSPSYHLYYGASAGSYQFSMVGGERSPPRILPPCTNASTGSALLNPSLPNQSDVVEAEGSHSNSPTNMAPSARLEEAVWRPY

This test addresses RUNX1 (UniProt Q01196). The test can be described thus: RUNX1 binding intensity (PBM fluorescence) in presence of ETS1, normalised to RUNX1-only experiment (arbitrary fluorescence units); higher = stronger binding. As to conditions: RUNX1 concentration 2 nM; ETS1 concentration 25 nM. On the procedure:
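Cooperative gcPBM on 36-bp genomic probes with neighbouring ETS1 and RUNX1 sites. Recombinant human RUNX1 (2 nM) was incubated alone or with ETS1 (25 nM) and detected with anti-RUNX1 antibody plus Alexa488 secondary. Values are medians over 4 replicate spots; the RUNX1+ETS1 data were normalised to the RUNX1-only data. The probes sit in constant array flanks that are not printed.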
For the sequence GAGTGGGCGGAAATCCGTGCCTGGCAGACCACAAAG, the RUNX1 binding intensity turned out to be 1500.

For the sequence AGCTCCACCGGAAACGGCCTGGCCGCAGCCAATCAG, the RUNX1 binding intensity worked out at 2450.

In the case of CTCTCACTTCCCGTGTGAGAAAAACCACAGAAAAGC, the RUNX1 binding intensity was found to be 4200.

As for CAGCTGACAGGAAGGAGAGAACCACAGACAGTGCGA, the RUNX1 binding intensity stood at 1260.

GGGGGCGGAAGTTTCGGTGCATTGTGGGTTCTCCTG: the RUNX1 binding intensity worked out at 1140.

For CGGCAGGCAAGCAGGAAACCGCGAGTGGAGAAAGGG, the RUNX1 binding intensity was determined as 1860.

CTTAGTGTTTGAGGATGTGGGTTTTACAATCAGATC: the RUNX1 binding intensity was found to be 1310.

As to AAGAGGAAGTCCCAAATTGCTTTTTAACCACCAACA, the RUNX1 binding intensity was determined as 888.

For TGCGAGGTTGCCAGGAAACCGCGAAGCCGAGGTCCC, the RUNX1 binding intensity worked out at 1530.

On to GGGTTGGGTGCCGGATGCGGTGAGTGAGGTTCTCAT, for which the RUNX1 binding intensity came to 4260.

In the case of AGCCGCCACTTCCTGTCTCTGCGGGTGCATGCTCTT, the RUNX1 binding intensity was found to be 3580.

Consider TGTTGTAGGGGAAGTGGTGTGTGGTATTCCTGGGGA, for which the RUNX1 binding intensity is 1070.

As for TTTGCTGCAGAAGGATGTGGTTTATTCAGGTTTGAC, the RUNX1 binding intensity came out at 1270.

CCTCAATTTCCTGGCCAGAGAAACCACTGCCTCTCA: the RUNX1 binding intensity was found to be 1810.

TTGATTGGAGCAGGATGTGGTCAGAACAGTATGCAG: the RUNX1 binding intensity was 4860.

Regarding CCGGTCCTGACCGGAAGCGGTAACCGTCACTCCTTC, the RUNX1 binding intensity stood at 7940.

As to CCCACTGCGCCAGGATGTGGTCAGGTCGGTGACGTT, the RUNX1 binding intensity is 3410.

As for AGCAGCTGCCAGAGGAAGTCTGCGGTCGGAACAGGC, the RUNX1 binding intensity is 3400.

In the case of AACATCCTGTGTAAAGAGAATTGAATGTGGTTTTCT, the RUNX1 binding intensity came out at 2600.
